Measured values taken from PubChem BioAssay (NCATS).
Active and inactive are the calls of the source. The call rests on the fitted dose curve; in most records, active means well fitted activation curve with a large enough effect; inconclusive means small, poorly fitted or top-dose-only effect; inactive means flat fitted curve, though single readings scatter.

assay: Confirmation and Secondary Assay for Modulators of Hemoglobin Beta Chain Splicing at IVS2 705 locus (AID 930); conditions: HeLa EGFP-705 splicing reporter, GFP fluorescence, 48 h; series mostly up to 46.1 µM; activation: at the top concentration; further: % of control where 0% means no effect
From the text: NIH Chemical Genomics Center [NCGC] NIH Molecular Libraries Screening Centers Network [MLSCN] MLSCN Grant: 1 X01 MH080684-01 PI Name: Dr. Ryszard Kole NCGC Assay Overview: Modulation of Alternative Splicing as Therapy Abnormal splicing is associated with a number of diseases, including cancer and genetic diseases such as cystic fibrosis, muscular dystrophy and beta-thalassemia. Alteration of disease associated splicing patterns provides a promising target for treatment. […] Mutations in the second intron of the b-globin gene at positions 654 or 705 are clinically relevant and cause mis-splicing which results in an out of frame gene product. […] EGFP-705 HeLa Cells as screen system. HeLa cell lines were stably transfected with a construct in which the EGFP (enhanced green fluorescent protein) cDNA was interrupted by the second intron of the beta-globin gene (IVS2-705). The ISV2 intron contains mutations which cause mis-splicing of EGFP and premature termination of EGFP which results in a nonfluorescent protein product. […] Expression of the transgene was driven by the CMV promoter. We concluded that a low molecular weight compound, which restored correct splicing of intron 2 would also generate functional EGFP protein, resulting in a fluorescent signal. Thus, the HeLa cells that express the EGFP-705 construct can be used for validation of splice site specificity of compounds identified in primary screening of the ISV2 654 construct.
NCGC Assay Protocol Summary: Confirmatory Screening. Freshly thawed HeLa EGFP-705 cells were seeded in 5 ul of optimem media (Invitrogen) containing 2 % fetal calf serum (Hyclone) and 1x penicillin/streptomycin (Invitrogen) at a concentration of 500 cells per well in 1536-well plates. Cells were incubated overnight at 37C in 5% CO2. The next day, cells were treated with DMSO, 500 nM antisense ISV2 654 PNA control oligo, or library compound and allowed to grow at 37C in 5% CO2 for 2 days. The PNA oligo blocked the mutation site in the intron and allowed proper (wild type) splicing to occur, resulting in full length EGFP expression and also allowed for optimization of the assay parameters. Plates were read in the Acumen Explorer (TTP Labtech) using 488 nm laser excitation and 500-520 nm emission PMT filter in a 1 x 8 uM capture mode. Fluorescnet objects ranging in size from 5 to 250 uM were measured and the total peak GFP intensity for each well was used for data analysis. Keywords: Thalassemia, beta-thalassemia, beta-globin, EGFP, ISV2 654, ISV2 705, SSO, PNA, antisense, splicing, MLSMR, MLSCN, NIH Roadmap, qHTS, NCGC

Row | Structure (SMILES) | activation
1 | [N-]=[N+]=CC(=O)OCC(N)C(=O)O (stereo unspecified) | 0.396% (inactive)
2 | CCCC(C)C1(CC)C(=O)NC(=O)NC1=O (stereo unspecified) | -0.848% (inactive)
3 | CC(N)Cc1ccc(O)cc1 (stereo unspecified) | 1.49% (inactive)
4 | CN1C2CCC1CC(OC(c1ccccc1)c1ccccc1N)C2 (stereo unspecified) | 0.908% [at 38.3 µM] (inactive)
5 | COc1ccc2[nH]cc(CCN)c2c1 | -0.0152% [at 38.3 µM] (inactive)
6 | COc1ccc2c(c1OC)C(=O)OC2C1c2cc3c(cc2CCN1C)OCO3 (stereo unspecified) | 2.16% (inactive)
7 | C[CH2][Hg][S]c1ccccc1C(=O)O | -1.03% (inactive)
8 | C=CCC1(C(C)CCC)C(=O)N=C(S)NC1=O (stereo unspecified) | 0.245% [at 38.3 µM] (inactive)
9 | OC1CCCCC1N1CCC(c2ccccc2)CC1 (stereo unspecified) | 2.07% (inactive)
10 | ClC1C(Cl)C(Cl)C(Cl)C(Cl)C1Cl (stereo unspecified) | 0.0028% (inactive)
11 | NC(Cc1ccc(N(CCCl)CCCl)cc1)C(=O)O (stereo unspecified) | 0.397% (inactive)
12 | [Cl-].[Cl-].[Hg+2] | -2.22% (inactive)
13 | COc1ccc(OC)c(C(O)C(C)N)c1 (stereo unspecified) | -0.0174% (inactive)
14 | O=[N+]([O-])c1cc(O)c(O)c([N+](=O)[O-])c1 | 0.452% [at 38.3 µM] (inactive)
15 | O=C1CCO1 | -1.1% (inactive)
16 | Clc1ccc(Cl)cc1 | 1.01% [at 38.3 µM] (inactive)
